# Results published in PubChem BioAssay.
# Test: inhibitors of PAF-induced NFkB signaling in CF airway cells, dose response, cell-based, uHTS hits, panel, cytotoxicity readout (AID 624344)
# Details: CF bronchial epithelial cells, PAF-induced NFkB reporter inhibition, with PAF, run 2; at 79 µM (top of the series) unless noted
row,Compound,inhibition
1,COc1ccc(/C=N/NC(=O)c2[nH]c3ccc(Br)cc3c2-c2ccccc2)cc1,71.3%
2,CCCc1nc(Cl)c(C#N)c2c1CCCC2,98.1%
3,COc1ccc(-c2oc3ccc(-c4ccc5c(c4)OCO5)cc3c2C#CC2(O)CCCCC2)cc1,91.6%
4,CC(=O)OCCN1c2ccccc2Sc2cnccc21,109%
5,Cc1ccc(NC(=O)c2ccccc2NS(=O)(=O)c2ccc(Cl)s2)cc1S(=O)(=O)N1CCOCC1,95.3%
6,C[C@@H]1CN([C@H](C)CO)C(=O)c2cc(NC(=O)Nc3ccc(C(F)(F)F)cc3)ccc2O[C@H]1CN(C)S(=O)(=O)c1ccccc1,110%
7,COc1ccc(OC)c(Nc2ncnc3ccc(Br)cc23)c1,97.5%
8,Cc1nn(-c2nccs2)c2c1C(=O)CC(C)(C)C2Br (stereo not given),115%
9,Nc1nc(N)nc(-c2cc([N+](=O)[O-])ccc2O)n1,66.7%
10,CN(C)CCCN(C(=O)CCOc1ccccc1)c1nc2ccc(F)cc2s1,105%
11,CCCN(CC)c1ncnc2[nH]ncc12,108%
12,Cc1c(NC(=O)c2cc(-c3cccs3)nc3ccccc23)c(=O)n(-c2ccccc2)n1C,103%
13,O=C(Oc1ccc(F)cc1C(=O)/C=C/c1cccs1)c1cccc([N+](=O)[O-])c1,40.3%
14,CCc1cc(-c2[nH]ncc2-c2ccc(OC)cc2)c(O)cc1O,104%
15,CC(C)C[C@@H](CN1CCCC1CN1C(=S)NC[C@@H]1Cc1ccc(O)cc1)N1C[C@H](Cc2ccc(O)cc2)N(CC2CCCCC2)C1=S (stereo not given in full),107%
16,COc1ccc2cc3c(N)nn(C(=O)c4ccc(F)cc4)c3nc2c1,96.1%
17,Cc1cccc(NC(=O)Nc2ccc(C#N)cc2)n1,113%
18,C=CC(=O)Nc1cccc(Oc2ncnc3[nH]cc(-c4cnc5ccccc5c4)c23)c1,109%
19,COc1cccc(NC(=O)Nc2nnc(CC(=O)Nc3ccccc3)s2)c1,85.1%
20,O=C(Nc1ccccc1N1CCOCC1)c1cc(-c2ccco2)nc2ccccc12,95.6%

row,Compound,inhibition
1,Cc1ccc(-c2cc(C(=O)N(C)Cc3cnn(C)c3C)c3cc(Br)ccc3n2)cc1,102%
2,Cc1cccc(N2CCN(C(=O)c3[nH]c(C(F)(F)F)nc3-c3ccccc3)CC2)c1C,103%
3,Nc1nccc(-c2ccc(-n3cnc4ccccc43)cc2)n1,108%
4,C=CCn1c(Oc2ccccc2F)nc2c1c(=O)n(C)c(=O)n2C,93.3%
5,COc1ccc2c(=O)cc(-c3ccncc3)oc2c1OC,103%
6,CCCc1cc(-c2[nH]ncc2-c2ccc3c(c2)OCCCO3)c(O)cc1O,102%
7,CC(C)c1ccccc1NC(=O)COC(=O)c1c2c(nc3ccccc13)CCN(Cc1ccccc1)C2,90.6%
8,CC(C)(C)OC(=O)NCC(=O)Oc1cc2oc(=O)cc(-c3ccccc3)c2cc1Cl,104%
9,CC(=O)Nc1ccc(S(=O)(=O)N2c3ccccc3C(C)=CC2(C)C)cc1,56.4%
10,CN(c1ncnc(N)c1[N+](=O)[O-])C1CCCCC1,102%
11,C=CC[C@@H](CC(=O)N[C@H](CO)Cc1ccccc1)C(=O)NC[C@H](OC(=O)[C@@H](CC=C)Cc1ccc(F)cc1)c1ccccc1,108%
12,O=C(Nc1ccc2c(c1)OCCO2)c1cc(-c2ccccn2)nc2ccc(Br)cc12,68.9%
13,CC1(Cc2cccc(F)c2)C(=O)Nc2ccc(-c3cccnc3)cc21 (stereo not given),98.2%
14,c1nc(N2CCOCC2)c2c3c(sc2n1)CCCC3,107%
15,O=[N+]([O-])c1ccc(O)c(C2CCCCC2)c1,103%
16,C=C1C(=O)C2=CC1CCC(=O)C1(C)CCC(OC(C)=O)C(C)(C)C1CC2O (stereo not given),107%
17,O=C(c1[nH]c(C(F)(F)F)nc1-c1ccccc1)N1CCN(c2c(Cl)cncc2Cl)CC1,96.2%
18,COc1ccc(-c2nc(NC(=O)c3ccc(OCC(=O)Nc4ccc(F)cc4)c(OC)c3)sc2C)cc1,96.2%
19,COc1cc(/C=N/NC(=O)Nc2cccc3nsnc23)cc(OC)c1OC,82.7%
20,C=Cc1ccc(CC2(C)C(=O)Nc3ccc(-c4cccnc4)cc32)cc1 (stereo not given),102%
